Test results as given in ChEMBL document CHEMBL3988442, “University of Dundee, Small-Polar-MMV Screening Library” (2021).

How the values were obtained:
[1] = molecular target: T1, Aspartate--tRNA(Asp/Asn) ligase (Mycobacterium tuberculosis (strain ATCC 25618 / H37Rv)) (UniProt P9WFW3); test: Assay for Asp RNA synthetase-1 from Mycobacterium tuberculosis; assay type: functional; set-up: scale not given: direction of the effect not stated beside the values; conditions: 30 µM; further: in the data most compounds retested in dose-response had high values
T1 sequence (whole entry): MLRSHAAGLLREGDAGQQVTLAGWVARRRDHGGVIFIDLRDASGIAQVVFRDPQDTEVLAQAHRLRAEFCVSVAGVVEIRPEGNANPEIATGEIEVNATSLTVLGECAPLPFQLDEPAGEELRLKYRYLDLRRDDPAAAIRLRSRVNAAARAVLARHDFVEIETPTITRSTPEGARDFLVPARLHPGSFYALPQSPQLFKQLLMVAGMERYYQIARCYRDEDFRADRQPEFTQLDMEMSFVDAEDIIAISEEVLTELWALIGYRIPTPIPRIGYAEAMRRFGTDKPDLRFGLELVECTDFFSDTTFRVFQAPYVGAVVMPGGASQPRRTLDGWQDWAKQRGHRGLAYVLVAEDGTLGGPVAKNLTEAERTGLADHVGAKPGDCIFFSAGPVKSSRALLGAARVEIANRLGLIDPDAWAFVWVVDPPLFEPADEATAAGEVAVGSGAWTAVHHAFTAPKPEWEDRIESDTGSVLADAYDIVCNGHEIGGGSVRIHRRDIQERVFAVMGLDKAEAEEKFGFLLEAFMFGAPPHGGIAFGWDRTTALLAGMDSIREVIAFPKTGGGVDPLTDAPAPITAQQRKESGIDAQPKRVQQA

[2] = molecular target: Shiga toxin 2 (Escherichia coli O157:H7) (UniProt P09385+P09386); test: E. coli 0.157:H7 Shiga Toxin SOP - stx2 screening assay; assay type: functional; set-up: scale not given: direction of the effect not stated beside the values; conditions: 30 µM

CC(=O)N1CCn2c(C(=O)N(C)C)cnc2C1
Percent Effect [1]: -2.78%
Percent Effect [2]: -21.6%

Cc1nn(C)c(C)c1CC(=O)N1CCC(Nc2cccnn2)CC1
Percent Effect [1]: -1.68%
Percent Effect [2]: -23.4%

Cc1ccc(-c2nc(CN3CCc4c(ncn4C)C3)cs2)o1
Percent Effect [1]: -4.21%
Percent Effect [2]: 0.313%

Cc1cnn(CCNCc2cccnc2)c1
Percent Effect [1]: -0.568%
Percent Effect [2]: -3.36%

Cc1n[nH]c(C)c1C1COCCN1C(=O)c1ccccc1 (configuration not stated)
Percent Effect [1]: 2.68%
Percent Effect [2]: -26%

CC(NC(=O)CCCOc1ccccc1Cl)c1ccncc1 (configuration not stated)
Percent Effect [1]: 5.49%
Percent Effect [2]: -35%

COc1cccc2c1OCC(CNC(=O)CCCN1CCOCC1)C2 (configuration not stated)
Percent Effect [1]: 4.84%
Percent Effect [2]: 5.01%

COc1ccc(CN(C)C(=O)CCC(=O)c2cccs2)c(OC)c1OC
Percent Effect [1]: 1%
Percent Effect [2]: 0.732%

Cc1cnn(CCNCC(O)COc2c(C)ccc(C)c2C)c1 (configuration not stated)
Percent Effect [1]: 1.91%
Percent Effect [2]: -6.89%

Cc1cccc2c1cnn2CCCNC(=O)C(C)C
Percent Effect [1]: 11.8%
Percent Effect [2]: -9.88%

Cc1nc(Nc2nccs2)cc(C2CCCN2C2CCOCC2)n1 (configuration not stated)
Percent Effect [1]: -3.08%
Percent Effect [2]: 3.58%

COc1c(C2CCCN2Cc2csc(C(C)C)n2)c(C)nn1C (configuration not stated)
Percent Effect [1]: -1.4%
Percent Effect [2]: -10.7%

Cn1cccc1C(=O)N1CCCC2(CCN(CCN3CCCC3)C2=O)C1 (configuration not stated)
Percent Effect [1]: -3.77%
Percent Effect [2]: -30.4%

CC(NC(=O)N1CCN(c2ccc(Cl)cc2)CC1)C(=O)N1CCSCC1 (configuration not stated)
Percent Effect [1]: -5.11%
Percent Effect [2]: 11.9%

COCCN(C)C[C@@H]1CCC[C@@H]2CN(c3cc(OC)ncn3)C[C@@H]21
Percent Effect [1]: 1.66%
Percent Effect [2]: 2.29%

Cc1cc(C2CCCN2CCCS(=O)(=O)c2ccccc2)no1 (configuration not stated)
Percent Effect [1]: -1.06%
Percent Effect [2]: -12.2%

Cc1cc2cc(C(=O)N[C@@H]3CC[C@@H](N4CCOCC4)[C@@H]3O)ccc2o1
Percent Effect [1]: 2.49%
Percent Effect [2]: 4.91%

Cc1cc(C(=O)N2CCCCC2C)ccc1NCCCO (configuration not stated)
Percent Effect [1]: -5.49%
Percent Effect [2]: 11.1%

Cc1nc(C)c(C(=O)NCCNC(=O)c2ccc(F)cc2F)s1
Percent Effect [1]: -2.04%
Percent Effect [2]: -16%

O=C(N1CCOCC1)[C@@]12CCO[C@@H]1CCN(Cc1ccccc1F)C2
Percent Effect [1]: -6.79%
Percent Effect [2]: -21.7%

CN(C)C(=O)COC1COC2(CCN(S(C)(=O)=O)CC2)C1 (configuration not stated)
Percent Effect [1]: -4.11%
Percent Effect [2]: -11.5%

COc1ccc(C2=CCN(C(=O)C3CCCN(C(N)=O)C3)CC2)cc1 (configuration not stated)
Percent Effect [1]: 1.94%
Percent Effect [2]: 26.5%

CCc1sc(-c2nnc(CNCCn3cc(C)cn3)o2)cc1C
Percent Effect [1]: 2.52%
Percent Effect [2]: -107%

Cc1cnn(CC2CCCN2C(=O)c2ccc3[nH]nnc3c2)c1 (configuration not stated)
Percent Effect [1]: -3.83%
Percent Effect [2]: -49.7%

Cc1cc(CN2CCN(C(=O)C(C)C)[C@@H]3CS(=O)(=O)C[C@@H]32)ccc1F
Percent Effect [1]: 2.51%
Percent Effect [2]: -10.2%

NC(=O)N1CCC2(CC1)CN(Cc1cccnc1)C(=O)CO2
Percent Effect [1]: 0.66%
Percent Effect [2]: -1.38%

CCC(NC(=O)C1CCN(S(=O)(=O)N(C)C)CC1)c1ccc(C)c(C)c1 (configuration not stated)
Percent Effect [1]: 4.22%
Percent Effect [2]: -32.8%

COc1ccc(-c2nc(CN3CCc4c(ncn4C)C3)cs2)cc1
Percent Effect [1]: -3.7%
Percent Effect [2]: -71.2%

O=C(NCCNc1ncccn1)N1CCCC(C(F)(F)F)C1 (configuration not stated)
Percent Effect [1]: 4.41%
Percent Effect [2]: 1.25%

CC(C)(C)c1noc(CN2CCCN(Cc3cccs3)CC2)n1
Percent Effect [1]: -4.01%
Percent Effect [2]: -1.06%

COc1cccc(OCc2cc(C(=O)NC[C@H]3CCCN3)n[nH]2)c1
Percent Effect [1]: 1%
Percent Effect [2]: -1.49%

CNC(=O)Nc1cc(-c2ccccc2C)nn1CCO
Percent Effect [1]: 10.9%
Percent Effect [2]: -22%

Cn1cnnc1C1CCCN(C(=O)NCc2ccc3c(c2)OCO3)C1 (configuration not stated)
Percent Effect [1]: -2.83%
Percent Effect [2]: 7.83%

O=C(CCc1cc(O)no1)N1CCCC(COc2ccc(F)cc2)C1 (configuration not stated)
Percent Effect [1]: -2.45%
Percent Effect [2]: -19.8%

Cc1ncc(-c2ccnc(N3CCN(C)CC3)n2)c(-c2cccnc2)n1
Percent Effect [1]: 4.45%
Percent Effect [2]: -20.4%

CC1N(CC2CC2)C(=O)COC12CCN(Cc1nccs1)CC2 (configuration not stated)
Percent Effect [1]: -0.821%
Percent Effect [2]: -13.9%

OCCC1CN(C2CCC2)CCN1C1CCCC1 (configuration not stated)
Percent Effect [1]: -1.5%
Percent Effect [2]: 7.89%

Cc1ccc(CN2CCCC3(CCN(S(C)(=O)=O)C3)C2)o1 (configuration not stated)
Percent Effect [1]: 5.01%
Percent Effect [2]: 3.27%

Cn1ccnc1CNC(=O)N(CCCO)C1CCCc2ccccc21 (configuration not stated)
Percent Effect [1]: 0.809%
Percent Effect [2]: 1.57%

O=C(c1cscn1)N1C[C@@H]2C[C@@H](c3nnc(C4CC4)o3)O[C@@H]2C1
Percent Effect [1]: 1.21%
Percent Effect [2]: -37.8%

Cc1nc(N2CCOCC2)nc2c1CCN(C(=O)NC1CCCC1)CC2
Percent Effect [1]: 2.29%
Percent Effect [2]: -52.5%

Cn1cc(Cl)cc1C(=O)N1CCCN(Cc2cccs2)CC1
Percent Effect [1]: -5.24%
Percent Effect [2]: 19.8%

CCn1cnnc1CNC(=O)N1CCN(Cc2ccccc2)CC1
Percent Effect [1]: -0.692%
Percent Effect [2]: 8.37%

Cc1cncc(C2CCCN(C(=O)c3c[nH]c(=O)[nH]c3=O)C2)n1 (configuration not stated)
Percent Effect [1]: 3.87%
Percent Effect [2]: 26.6%

Cc1ccccc1CN1CCCN(C2CCOC2=O)CC1 (configuration not stated)
Percent Effect [1]: -0.409%
Percent Effect [2]: 15%

O=C(NCCn1ccnc1)N1CCN(c2nccs2)CC1
Percent Effect [1]: 2.45%
Percent Effect [2]: -47.2%
